{"source": "PubChem BioAssay (NCATS)", "note": "Inconclusive results are not listed. Activity calls are given as the source filed them. Calls follow the shape of the full dose curve. % is scaled to controls: 0 for no effect and ±100 for the full control effect."}
{"assay": "Primary qHTS for inhibitors of MERS-S pseudo-typed particle cell entry (AID 1479149); also: nearly all actives have a fitted effect of over 60% in size", "settings": "MERS-S pseudotyped particle entry, luciferase; series mostly up to 57.1 µM; activity change, negative = inhibition: at the top concentration"}
{"molecule": "O=C(O)c1cc(O)c(O)c(O)c1", "activity change, negative = inhibition": "-6.23% (inactive)"}
{"molecule": "O=C(O)CCC(=O)O", "outcome": "inactive"}
{"molecule": "C[C@](O)(CS(=O)(=O)c1ccc(F)cc1)C(=O)Nc1ccc(C#N)c(C(F)(F)F)c1", "outcome": "inactive"}
{"molecule": "C[C@@H]1C[C@H]2[C@@H]3C[C@H](F)C4=CC(=O)C=C[C@]4(C)[C@@]3(F)[C@@H](O)C[C@]2(C)[C@@]1(O)C(=O)CO", "activity change, negative = inhibition": "-12.6% (inactive)"}
{"molecule": "NC(=O)c1ccc([N+](=O)[O-])cc1Cl", "outcome": "inactive"}
{"molecule": "CCCCCCCCCCC[C@@H](C[C@@H]1OC(=O)[C@H]1CCCCCC)OC(=O)[C@H](CC(C)C)NC=O", "outcome": "inactive"}
{"molecule": "COc1cc(NS(=O)(=O)c2ccc(N)cc2)nc(C)n1", "outcome": "inactive"}
{"molecule": "CC(=O)OCC(=O)[C@@]1(O)CC[C@H]2[C@@H]3CCC4=CC(=O)CC[C@]4(C)[C@H]3C(=O)C[C@@]21C", "outcome": "inactive"}
{"molecule": "COC1CC(=C(c2cccs2)c2cccs2)C[N+](C)(C)C1", "note": "(configuration not stated)", "activity change, negative = inhibition": "3.98% (inactive)"}
{"molecule": "CN[C@@H]1[C@H](O)[C@H](NC)[C@H]2O[C@@]3(O)C(=O)C[C@@H](C)O[C@H]3O[C@@H]2[C@H]1O", "outcome": "inactive"}
{"molecule": "CCc1cc2c(s1)-n1c(C)nnc1CN=C2c1ccccc1Cl", "outcome": "inactive"}
{"molecule": "C[C@]12CC[C@@H]3c4ccc(OC(=O)N(CCCl)CCCl)cc4CC[C@H]3[C@@H]1CC[C@@H]2O", "outcome": "inactive"}
{"molecule": "CCCCCCCCCCCCCCCCCC(=O)OCC(O)CO", "note": "(configuration not stated)", "outcome": "inactive"}
{"molecule": "O=c1oc2ccccc2c(O)c1Cc1c(O)c2ccccc2oc1=O", "activity change, negative = inhibition": "3.39% (inactive)"}
{"molecule": "CS(=O)(=O)c1ccc([C@@H](O)[C@@H](CF)NC(=O)C(Cl)Cl)cc1", "outcome": "inactive"}
{"molecule": "C[C@@H](N)[C@@H](O)c1ccccc1", "outcome": "inactive"}
{"molecule": "C[C@H]1C[C@@H]2[C@H]([C@@H](O)C[C@@]3(C)[C@H]2CC[C@]3(O)C(=O)CO)[C@@]2(C)C=CC(=O)C=C12", "outcome": "inactive"}
{"molecule": "CC(O)(P(=O)(O)O)P(=O)(O)O", "activity change, negative = inhibition": "-35.1% (inactive)"}
{"molecule": "COc1cccc(OC)c1C(=O)N[C@@H]1C(=O)N2[C@@H]1SC(C)(C)[C@@H]2C(=O)O", "outcome": "inactive"}
{"assay": "Primary qHTS for Vero E6 cytotoxicity: counterscreen for inhibitors of SARS-S pseudo-typed particle cell entry (AID 1479150)", "settings": "cell viability; series mostly up to 57.1 µM; activity change, negative = cytotoxicity: at the top concentration"}
{"molecule": "C[C@H](NC(CCc1ccccc1)C(=O)O)C(=O)N1CCC[C@H]1C(=O)O", "note": "(some centres not stated)", "activity change, negative = cytotoxicity": "-3.54% (inactive)"}
{"molecule": "CCN[C@H]1CN(CCCOC)S(=O)(=O)c2sc(S(N)(=O)=O)cc21", "activity change, negative = cytotoxicity": "1.62% (inactive)"}
{"molecule": "O=C(O)CCCC[C@@H]1SC[C@@H]2NC(=O)N[C@@H]21", "outcome": "inactive"}
{"molecule": "O=C(O)c1cc(O)c(O)c(O)c1", "outcome": "inactive"}
{"molecule": "Cc1cc(OI)c(C(C)C)cc1-c1cc(C(C)C)c(OI)cc1C", "outcome": "inactive"}
{"molecule": "O=C(O)CCC(=O)O", "outcome": "inactive"}
{"molecule": "C[C@](O)(CS(=O)(=O)c1ccc(F)cc1)C(=O)Nc1ccc(C#N)c(C(F)(F)F)c1", "outcome": "inactive"}
{"molecule": "CO[C@@]1(NC(=O)C(C(=O)O)c2ccc(O)cc2)C(=O)N2C(C(=O)O)=C(CSc3nnnn3C)CO[C@@H]21", "note": "(some centres not stated)", "activity change, negative = cytotoxicity": "-2.08% (inactive)"}
{"molecule": "CC(=O)Nc1ccc(C(=O)O)cc1", "activity change, negative = cytotoxicity": "0.341% (inactive)"}
{"molecule": "C[C@@H]1C[C@H]2[C@@H]3C[C@H](F)C4=CC(=O)C=C[C@]4(C)[C@@]3(F)[C@@H](O)C[C@]2(C)[C@@]1(O)C(=O)CO", "outcome": "inactive"}
{"molecule": "COCCOC(=O)C1=C(C)NC(C)=C(C(=O)OC(C)C)C1c1cccc([N+](=O)[O-])c1", "note": "(configuration not stated)", "outcome": "inactive"}
{"molecule": "NC(=O)c1ccc([N+](=O)[O-])cc1Cl", "activity change, negative = cytotoxicity": "2.67% (inactive)"}
{"molecule": "CO[C@@H]1[C@@H](OC(N)=O)[C@@H](O)[C@H](Oc2ccc3c(O)c(NC(=O)c4ccc(O)c(CC=C(C)C)c4)c(=O)oc3c2C)OC1(C)C", "activity change, negative = cytotoxicity": "4.51% (inactive)"}
{"molecule": "NC(N)=NC(=O)Cc1c(Cl)cccc1Cl", "outcome": "inactive"}
{"molecule": "Nc1ncnc2nc[nH]c12", "outcome": "inactive"}
{"molecule": "CCCCCCCCCCC[C@@H](C[C@@H]1OC(=O)[C@H]1CCCCCC)OC(=O)[C@H](CC(C)C)NC=O", "activity change, negative = cytotoxicity": "-3.13% (inactive)"}
{"molecule": "COc1cc(NS(=O)(=O)c2ccc(N)cc2)nc(C)n1", "outcome": "inactive"}
{"molecule": "CC(=O)OCC(=O)[C@@]1(O)CC[C@H]2[C@@H]3CCC4=CC(=O)CC[C@]4(C)[C@H]3C(=O)C[C@@]21C", "activity change, negative = cytotoxicity": "3.35% (inactive)"}
{"molecule": "COC1CC(=C(c2cccs2)c2cccs2)C[N+](C)(C)C1", "note": "(configuration not stated)", "outcome": "inactive"}
{"molecule": "CN[C@@H]1[C@H](O)[C@H](NC)[C@H]2O[C@@]3(O)C(=O)C[C@@H](C)O[C@H]3O[C@@H]2[C@H]1O", "outcome": "inactive"}
{"molecule": "CC(C(=O)O)c1ccc2c(c1)CC(=O)c1ccccc1S2", "note": "(configuration not stated)", "outcome": "inactive"}
{"molecule": "CCc1cc2c(s1)-n1c(C)nnc1CN=C2c1ccccc1Cl", "outcome": "inactive"}
{"molecule": "CC(=O)Nc1c(I)cc(I)c(C(=O)O)c1I", "activity change, negative = cytotoxicity": "0.132% (inactive)"}
{"molecule": "C[C@]12CC[C@@H]3c4ccc(OC(=O)N(CCCl)CCCl)cc4CC[C@H]3[C@@H]1CC[C@@H]2O", "outcome": "inactive"}
{"molecule": "CCCCCCCCCCCCCCCCCC(=O)OCC(O)CO", "note": "(configuration not stated)", "outcome": "inactive"}
{"molecule": "Nc1cc(C(Cl)=C(Cl)Cl)c(S(N)(=O)=O)cc1S(N)(=O)=O", "outcome": "inactive"}
{"molecule": "O=c1oc2ccccc2c(O)c1Cc1c(O)c2ccccc2oc1=O", "activity change, negative = cytotoxicity": "1.45% (inactive)"}
{"molecule": "CC(=O)Nc1ccc(CC(=O)O)cc1", "activity change, negative = cytotoxicity": "4.64% (inactive)"}
{"molecule": "CCCc1ccc(OCC(=O)N2CCN(C(=O)COc3ccc(CCC)cc3OC)CC2)c(OC)c1", "outcome": "inactive"}
{"molecule": "CS(=O)(=O)c1ccc([C@@H](O)[C@@H](CF)NC(=O)C(Cl)Cl)cc1", "outcome": "inactive"}
{"molecule": "Cc1cc2c(cc1S(N)(=O)=O)S(=O)(=O)CCC2", "outcome": "inactive"}
{"molecule": "CCn1cc(C(=O)O)c(=O)c2cc(F)c(N3CCNC(C)C3)c(F)c21", "note": "(configuration not stated)", "activity change, negative = cytotoxicity": "-3.56% (inactive)"}
{"molecule": "CC(C)[C@H]1C(=O)N2CCC[C@H]2[C@]2(O)O[C@](NC(=O)[C@@H]3C[C@@H]4c5cccc6[nH]cc(c56)C[C@H]4N(C)C3)(C(C)C)C(=O)N12", "activity change, negative = cytotoxicity": "4.54% (inactive)"}
{"molecule": "C[C@@H](N)[C@@H](O)c1ccccc1", "activity change, negative = cytotoxicity": "3.93% (inactive)"}
{"molecule": "Nc1ccc(S(=O)(=O)c2ccc(N)cc2)cc1", "outcome": "inactive"}
{"molecule": "C[C@H]1C[C@@H]2[C@H]([C@@H](O)C[C@@]3(C)[C@H]2CC[C@]3(O)C(=O)CO)[C@@]2(C)C=CC(=O)C=C12", "activity change, negative = cytotoxicity": "-1.52% (inactive)"}
{"molecule": "CC(O)(P(=O)(O)O)P(=O)(O)O", "activity change, negative = cytotoxicity": "-10.5% (inactive)"}
{"molecule": "COc1cccc(OC)c1C(=O)N[C@@H]1C(=O)N2[C@@H]1SC(C)(C)[C@@H]2C(=O)O", "outcome": "inactive"}
